Hits are enriched below; roughly 19% of the tested compounds scored in any of these assays.
HT1080 IDH1KD tx: kills HT-1080 cells with IDH1 knockdown; HT-1080 IDH1 knockdown viability, ATP luminescence, 48 h; Potency, µM (highest dose often 46.1 µM), hits mostly cytotoxic; hit rate 2% among 360,000; AID 686971
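CellTiter-Glo luminescence after 48 h compound exposure at 37 degrees C of IDH1-knockdown HT-1080 cells in 5% FBS RPMI. %Activity scaled between DMSO wells and cell-free media wells, with curves fitted and assigned curve classes.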
HT1080NT lethal: kills 2HG-producing HT-1080-NT fibrosarcoma cells | HT-1080-NT fibrosarcoma viability, CellTiter-Glo ATP luminescence, 48 h | Potency, µM (top dose mostly 46.1 µM), hits mostly cytotoxic | hit rate 1.6% among 360,000 | AID 686970;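 also: NT is the 2HG producing partner of a matched IDH1 knockdown line; nearly all actives have a fitted effect of over 55% in size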
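Read-out is CellTiter-Glo luminescence after 10 minutes at room temperature, following 48 hours' compound treatment of HT-1080-NT cells (750 cells/well, RPMI, 5% FBS, 37 degrees C).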
IL-1B inflam inh: inflammasome signaling inhibition, IL-1 beta readout. activity change, % at 57.5 µM. THP-1 LPS/ATP IL-1B secretion, AlphaLISA, 16 h; stronger effect = lower value. hit rate 4.7% among 360,000. AID 743279; in the data active = activity change below about -50%; inconclusive = mostly about -30% to -49%
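Secreted IL-1B measured by AlphaLISA bead assay after 16 h compound exposure of THP-1 cells; compounds (final up to 57.5 uM) added 1 h before LPS (250 ng/mL) and ATP (1.25 mM) stimulation; lower signal means less secretion.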
TDP1 cell CPT: DT40-hTDP1 cell growth loss with CPT; Potency, µM (top dose mostly 46.2 µM), usual class: inhibitors; hit rate 12% among 420,000; AID 686979; chicken DT40 Tdp1-/-;hTDP1 cells + 20 nM CPT, ATP luminescence, 48 h; also: nearly all actives have a fitted effect of over 55% in size
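Chicken DT40 Tdp1-/- cells complemented with human TDP1, 400 cells/well, exposed to compounds plus 20 nM camptothecin for at least 48 h at 37 C; viability read as ATP content by CellTiter-Glo luminescence.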
DT40 TDP1 no CPT: qHTS for Inhibitors of human tyrosyl-DNA phosphodiesterase 1 (TDP1): qHTS in cells in absence of CPT; Potency, µM (series often up to 46.2 µM), hits mostly inhibitors; hit rate 15% among 420,000; DT40 Tdp1-/- hTDP1 cells, no CPT, ATP luminescence, 48 h; AID 686978, 2013; also: nearly all actives have a fitted effect of over 55% in size
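Stably hTDP1-transfected Tdp1-null chicken DT40 cells were treated with library compounds minus camptothecin and grown for at least 48 hr at 37 °C, after which cellular ATP was quantified by luminescence.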
Numbers stand for hits; n = inactive; u = inconclusive; x = no result given; [ ] = another dose, or the depositor's remark. Unless noted, calls follow the shape of the dose curve; as a rule, active = well fitted curve in the direction sought with a large enough effect; inconclusive = small, poorly fitted or top-dose-only effect, or another doubt; inactive = no such curve, though single readings can be large; an effect the other way counts as inactive or inconclusive.

SMILES	HT1080 IDH1KD tx	HT1080NT lethal	IL-1B inflam inh	TDP1 cell CPT	DT40 TDP1 no CPT
Cc1nnc(SCC(=O)N2CCN(S(=O)(=O)c3ccccc3)CC2)s1	n	n	n	n	n
COc1ccc(-c2noc(C3CCCN(C(=O)c4c(F)cccc4F)C3)n2)cc1OC (stereo unspecified)	n	n	n	u	u
Cc1ccccc1C(=O)c1c[nH]c(C(=O)NCc2ccco2)c1	n	n	-52	u	u
O=C(Nc1cccc(N2CCC(NCc3cnn(-c4ccccc4)n3)CC2)c1)c1cccnc1	x	x	x	n[9.04 µM]	u
Cc1ccc(C)c(NC(=S)NC(C)C(c2ccccc2)N2CCN(C)CC2)c1 (stereo unspecified)	n	n	-61.8	u	u
O=C(Cc1ccc(Cl)c(Cl)c1)Nc1ccccc1N1CCOCC1	n	n	n	23µM	u
C[C@@H](C(=O)NCCc1ccccc1F)N1C(=O)N2CCc3c([nH]c4ccccc34)[C@@]2(C)C1=O	n	n	n	12µM	9.2µM
Cc1cccc(S(=O)(=O)NC(Cc2c[nH]c3ccccc23)C(=O)O)c1 (stereo unspecified)	n	n	n	n	n
O=C(CSc1cn(CC(=O)N2CCCCC2)c2ccccc12)Nc1ccc(C(F)(F)F)cc1	x	x	x	n	n
C=CCNC(=S)NNC(=O)C(CCCC)CC(C)(C)O (stereo unspecified)	n	n	n	8.2µM	7.3µM
O=C(Cn1cc(F)c(=O)[nH]c1=O)c1ccco1	n	n	n	n	n
CCOc1ccccc1N1CCN(C(=O)c2ccccc2SCC(=O)N2CCCC2)CC1	n	n	n	u	u
COc1ccccc1N1CCN(C2CC(=O)N(C)C2=O)CC1 (stereo unspecified)	n	n	n	n	n
CCOc1ccc2nc(N3CCCC(C(=O)Nc4ccc(OC)cc4)C3)sc2c1 (stereo unspecified)	x	x	x	14.6µM	11.6µM
CC(=O)c1c(C)[nH]c(C(=O)N2CCN(c3cc(Cl)ccc3C)CC2)c1C	23.1µM	16.4µM	n	10.3µM	5.8µM
N#CC(=C(c1ccccc1)c1ccccc1)c1ccccc1	n	n	n	n	u
Cc1ccc(S(=O)(=O)NC(=O)N(CCC#N)Cc2ccccc2)cc1	n	n	n	n	n
c1ccc2nc3c(cc2c1)CCCCCC3	n	n	n	n	n
COc1ccc(NC(=O)c2ccccc2NC(=O)c2cccs2)cc1	n	n	n	n	n
CCCN(CCC)S(=O)(=O)c1cccc(C(=O)N=c2sccn2C)c1	n	n	n	u	u
Nc1c(C(=O)NCC2CCCO2)c2nc3ccccc3nc2n1-c1ccccc1 (stereo unspecified)	u	u	n	16µM	16µM
CCOc1ccc(NC(=O)CN(C)C(=O)c2ccccc2Cc2ccccc2)cc1OCC	n	n[9.24 µM]	n	15µM	9.2µM
CC(C)N(Cc1ccccc1)S(=O)(=O)c1ccc(F)cc1	n	n	n	u	9.2µM
COc1ccccc1/C=N/NC(=O)CSc1cc(C)nc2ccccc12	u	u	-65.6	7.31µM	8.2µM
Cc1cc(C)cc(Nc2nc3ccccc3c(=O)[nH]2)c1	n	n	n	n	u
SMILES	HT1080 IDH1KD tx	HT1080NT lethal	IL-1B inflam inh	TDP1 cell CPT	DT40 TDP1 no CPT
COc1cc(/C=C2\N=C(c3ccccc3)NNC2=O)cc(OC)c1OC	3.3µM	4.6µM	n	5.2µM	4.6µM
Cc1cccc(NC(=O)CSc2nc3ccccc3c(=O)n2C)c1	u	n	-70.7	u	u
COc1ccc(NC(=O)CCNC(=O)c2ccccc2Cl)cc1S(=O)(=O)N1CCCCC1	n	n	n	n	n
COc1ncc(-c2ccc(N3C(c4ccsc4)=Cc4ccc(F)cc4C3CC(=O)c3ccco3)cc2)cn1 (stereo unspecified)	n	n	n	u	u
Cc1ccc2[nH]c(O)c(N=NC(=O)C(C)n3cnc4ccccc4c3=O)c2c1 (stereo unspecified)	n	n	n	n	u
COc1ccccc1-c1nccc(NCc2cccc(C)c2)n1	x	x	x	16µM	10µM
Cc1ccc(CCNC(=O)c2ccc3c(c2)c(C)c(C)n3Cc2ccccc2)cc1	x	x	x	16.4µM	u
C[C@@H](c1ccccc1)N1C[C@@H](COCc2ccccc2)Oc2cc(N3CCC[C@H]3CO)ccc2S1(=O)=O	n	n	u	u	21µM
CN(CC(=O)NCCc1ccc(S(N)(=O)=O)cc1)CC(=O)Nc1ccccc1Cl	n	n	n	n	n
COc1cc(F)cc(C2=CC(=O)C[C@H](c3ccc(F)cc3)C2)c1	u	n	u	u	u
Cc1oc2ccc(NS(=O)(=O)c3cccc4cccnc34)cc2c1C(=O)OC(C)C	n	n	n	u	u
Cc1ccc(/C=C/C(=O)CCC(=O)O)cc1	n	n	n	n	n
CCOc1ccc2nc(N3CCCC(C(=O)Nc4cc(Cl)c(OC)cc4OC)C3)sc2c1 (stereo unspecified)	x	x	x	18.4µM	13µM
CC1(C)CC(=O)C=C(c2ccc(-c3cccc4c3sc3ccccc34)cc2)C1=O	n	n	n	u	18µM
CC1c2ccccc2N(S(=O)(=O)c2ccccc2)C1C (stereo unspecified)	u	u	n	u	23µM

High-throughput results deposited in PubChem by National Center for Advancing Translational Sciences (NCATS).
